Measured values reported in PubChem BioAssay (Tox21).
Unmarked numbers belong to inactive results. Inconclusive results are not listed. A call without a number means that no potency is given here. The source made the active and inactive calls. Unless noted, the call rests on the fitted dose curve; in most records, active means well fitted curve in the direction sought with a large enough effect in the repeat runs; inconclusive means weak or mixed curves; inactive means no such curve, though single readings can be large; an effect the other way counts as inactive or inconclusive.

Legend:
[1] = qHTS assay for small molecules that induce genotoxicity in human embryonic kidney cells expressing luciferase-tagged ATAD5 (AID 651632); further: nearly all actives have a fitted effect of over 15% in size
In short: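 Quantitative HTS in HEK293T expressing luciferase-tagged ATAD5, whose levels rise upon DNA damage. Exposure ran 16 hr at 37C and 5% CO2, with luminescence read 30 min after Amplite addition at room temperature.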

[2] = qHTS assay for small molecule agonists of the p53 signaling pathway - cell viability (AID 651633; calls by dose curve;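 further: p53RE-bla HCT reporter cells with a stable beta-lactamase p53 reporter; series mostly up to about 83 µM; nearly all actives have a fitted effect of over 30% in size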)
In short: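 p53RE-bla cells were treated with compound for 16 hours at 37 C. Cytotoxicity was then measured as CellTiter-Glo luminescence after 30 min at room temperature.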

[3] = qHTS assay for small molecule disruptors of the mitochondrial membrane potential (AID 720635); further: potency means the concentration at half of the fitted maximal effect
In short: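 HepG2 cells exposed to compound 1 hr at 37C, then Mito-MPS dye 30 min. Ratio read of aggregate (540/590 nm) versus monomer (490/535 nm) fluorescence.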

[4] = qHTS assay to test for compound auto fluorescence at 590 nm (red) in HepG2 cells (AID 720674)
In short: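 Fluorescence at 590 nm emission following 540 nm excitation was recorded from HepG2 wells one hour after compound transfer, with DMSO-only wells as vehicle and Rose Bengal sodium equivalency as the scale.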

[5] = qHTS assay to test for compound auto fluorescence at 535 nm (green) in HepG2 cells (AID 720675)
[6] = qHTS assay to test for compound auto fluorescence at 460 nm (blue) in HEK293 cells (AID 720678)
In short: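 Blue-channel (Ex/Em 405/460 nm) intensity measured in HEK293 cultures after overnight compound exposure at 37C; signal expressed relative to triamterene. Cells plated 2,000 per well in 10% dialyzed FBS medium and allowed 4-5 hr to attach.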

[7] = qHTS assay to test for compound auto fluorescence at 590 nm (red) in HEK293 cells (AID 720679)
In short: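 Red-channel autofluorescence (Ex/Em 540/590 nm; Rose Bengal sodium reference) was measured after overnight 37C, 5% CO2 exposure of attached HEK293 cells, 2,000 per well in medium with 10% dialyzed FBS.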

[8] = qHTS assay for small molecules that induce genotoxicity in human embryonic kidney cells expressing luciferase-tagged ATAD5 - cell viability (AID 651634; calls by dose curve; further: nearly all actives have a fitted effect of over 25% in size)
In short: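 After 15.5 hr incubation with compound at 37C, 5% CO2, HEK293T ATAD5-luciferase cells received CellTiter-Fluor reagent; fluorescence intensity was quantified following 30 min at 37C.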

[9] = qHTS assay for small molecule disruptors of the mitochondrial membrane potential - cell viability (AID 720634; calls by dose curve;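 further: human HepG2 liver cancer cells; series mostly up to about 83 µM; nearly all actives have a fitted effect of over 20% in size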)
In short: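 ATP-based luminescent viability readout (CellTiter-Glo, 30 min, room temperature) in HepG2 cells multiplexed with the m-MPI membrane potential dye; compound exposure lasted 1 hr at 37 C.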

Row | Structure (SMILES) | outcome [1] | outcome [2] | Potency [3] | outcome [4] | outcome [5] | outcome [6] | outcome [7] | Potency [8] | outcome [9] | fluorescence, relative to Rose Bengal [4] | fluorescence, % of fluorescein control [5] | fluorescence, % of triamterene [6] | fluorescence, % of fluorescent control [7]
1 | COP(=O)(O)OP(=O)(O)OC | inactive | inactive | inactive | inactive | inactive | inactive | inactive |  |  |  |  |  | 
2 | CN(C)CCN(C)CCO | inactive |  | inactive | inactive | inactive | inactive | inactive | inactive |  |  |  |  | 
3 | COc1ccc(CCO)cc1 | inactive |  |  | inactive | inactive | inactive | inactive | inactive | inactive |  |  |  | 
4 | Cc1ccc(N)cc1S(=O)(=O)O | inactive | inactive |  | inactive | inactive | inactive | inactive |  |  |  |  |  | 
5 | CN1C[C@@H]2C[C@H]1CN2c1cc2c(cc1F)c(=O)c(C(=O)O)cn2C1CC1 |  | inactive |  | inactive | inactive | inactive | inactive | inactive |  |  |  |  | 
6 | COc1nc(N)nc2nc[nH]c12 |  | inactive |  | inactive | inactive | inactive | inactive | inactive | inactive |  |  |  | 
7 | CN(C)CCOC(=O)C(c1ccccc1)C1(O)CCCC1 (stereo not drawn) |  |  | inactive | inactive | inactive | inactive | inactive |  | inactive |  |  |  | 
8 | CC(=O)CCC1=C(C)CCCC1(C)C |  |  | inactive | inactive | inactive | inactive | inactive |  | inactive |  |  |  | 
9 | CO/N=C(/C(=O)N[C@@H]1C(=O)N2C(C(=O)[O-])=C(C[n+]3ccn4ncccc43)CS[C@H]12)c1nsc(N)n1 |  |  | inactive | inactive | inactive | inactive | inactive | inactive |  |  |  |  | 
10 | COC(=O)c1cc(Cl)cc(Cl)c1 | inactive |  |  | inactive | inactive | inactive | inactive | inactive | inactive |  |  |  | 
11 | CC(=O)Nc1ccc(OC(=O)c2ccccc2OC(C)=O)cc1 |  |  |  | inactive | inactive | inactive | inactive | inactive | inactive |  |  |  | 
12 | OCC(O)CN1CCN(c2ccccc2)CC1 (stereo not drawn) |  | inactive | inactive | inactive | inactive | inactive | inactive | inactive | inactive |  |  |  | 
13 | ONc1ccccc1 |  | inactive |  | inactive | inactive | inactive | inactive |  |  |  |  |  | 
14 | CCCC(=O)Nc1ccc(OCC(O)CNC(C)C)c(C(C)=O)c1 (stereo not drawn) | inactive |  |  |  |  |  |  |  | inactive | -0.376% [at 18.6 µM] | -0.0898% [at 18.6 µM] | 0.0234% [at 18.6 µM] | -0.0649% [at 18.6 µM]
15 | CC(C)C1OCCN1CCOC(=O)NCCCCCCNC(=O)OCCN1CCOC1C(C)C (stereo not drawn) | inactive |  |  | inactive | inactive | inactive | inactive |  | inactive |  |  |  | 
16 | CC(S)C(C)S (stereo not drawn) | inactive |  | inactive | inactive | inactive | inactive | inactive | inactive | inactive |  |  |  | 
17 | Cc1c(C(=O)c2c[nH]n(C)c2=O)ccc(S(C)(=O)=O)c1C1=NOCC1 |  | inactive |  | inactive | inactive | inactive | inactive |  | inactive |  |  |  | 
18 | COc1c2occc2c(OC)c2c(=O)cc(C)oc12 |  |  |  |  |  |  |  | inactive | inactive | 0.0231% [at 18.6 µM] | -0.275% [at 18.6 µM] | 0.0098% [at 18.6 µM] | 0.0103% [at 18.6 µM]
19 | CC1(C)O[C@H]2CC(=O)OC[C@]23[C@H]2CC[C@@]4(C)[C@H](c5ccoc5)OC(=O)[C@H]5O[C@]54[C@]2(C)C(=O)C[C@@H]13 |  |  | inactive | inactive | inactive | inactive | inactive | inactive | inactive |  |  |  | 
20 | CC(C)OC(=O)CCC(=O)OC(C)C | inactive |  |  | inactive | inactive | inactive | inactive | inactive | inactive |  |  |  | 
21 | Cc1c(Cl)cccc1Cl |  | inactive |  | inactive | inactive | inactive | inactive |  | inactive |  |  |  | 
22 | CCCCCCCCCCCCCBr | inactive | inactive |  | inactive | inactive | inactive | inactive |  | inactive |  |  |  | 
23 | CN(C)C(C)(C)CO |  | inactive | inactive | inactive | inactive | inactive | inactive | inactive | inactive |  |  |  | 
24 | CC1(C)CC(OC(=O)CCCCCCCCC(=O)OC2CC(C)(C)NC(C)(C)C2)CC(C)(C)N1 | inactive |  | 2.96 µM (active) |  |  |  |  | inactive |  | 0.031% [at 18.6 µM] | -0.0628% [at 18.6 µM] | -0.0282% [at 18.6 µM] | 0.252% [at 18.6 µM]
